# HCMV antiviral = human cytomegalovirus inhibition; activity change, negative = inhibition, % at 57.5 µM; AID 1259415; HFF cells, HCMV-luciferase reporter, 72 h; stronger effect = lower value; 410,000 compounds, 4.5% hits; in the data active = activity change below about -60%; inconclusive = no clear call, values can overlap the other calls; inactive = above about -39%
#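 Steps: HFFs plated, 16 h 37C; compounds added; HCMV-luciferase added to MOI 1 PFU/cell; 72 h 37C; OneGlo reagent, 5 min room temperature; luminescence read, normalized to controls.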
# VACV mCherry inh = vaccinia inhibition (mCherry reporter) | Vaccinia virus mCherry reporter infection, fluorescence | Potency, µM (series often up to 36.5 µM), inactives show top-dose activity change, negative = inhibition, most hits filed as inhibitors | 310,000 compounds, 0.63% hits; calls by dose curve; tested in A549 cells; note: potency is the fitted concentration of half-maximal effect; nearly all actives have a fitted effect of over 35% in size
# HCV inh = HCV inhibition; Potency, µM (doses to about 41.8 µM), inactives show top-dose activity change, negative = inhibition, most hits filed as inhibitors; 340,000 compounds, 3.4% hits; Huh7.5.1 HCVcc-Cre infection, luciferase reporter, 44 h; note: potency is the fitted concentration of half-maximal effect
#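 Reporter virus HCVcc-Cre (~0.5 moi) infects cells exposed to compound; seeding density 1,000 cells/well with 4 h settling beforehand. Luminescence, 15 sec read, taken 44 h post-infection following a 15 min RT substrate incubation.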
# FBPA Giardia inh = inhibitors of Giardia lamblia fructose-1,6-bisphosphate aldolase; Potency, µM (series often up to 59.6 µM), for the others: top-dose activity, negative = inhibition, actives largely listed as inhibitors; A8B2U2; purified Giardia FBPA; 290,000 compounds, 0.71% hits; AID 2451; note: potency is the fitted concentration of half-maximal effect; nearly all actives have a fitted effect of over 55% in size
# Target sequence (A8B2U2 whole entry, looked up): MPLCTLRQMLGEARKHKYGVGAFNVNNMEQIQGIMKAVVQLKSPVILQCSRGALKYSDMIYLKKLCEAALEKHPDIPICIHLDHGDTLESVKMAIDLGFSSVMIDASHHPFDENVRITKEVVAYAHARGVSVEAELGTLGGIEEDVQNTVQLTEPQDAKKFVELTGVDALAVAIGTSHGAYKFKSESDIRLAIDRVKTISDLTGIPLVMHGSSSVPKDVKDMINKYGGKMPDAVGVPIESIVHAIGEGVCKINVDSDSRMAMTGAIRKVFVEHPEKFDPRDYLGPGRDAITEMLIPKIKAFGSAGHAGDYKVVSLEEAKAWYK
#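 Giardia FBPA (40 nM reagent) was preincubated 10 min at RT with compound (up to 57.5 uM final), then substrate plus GAPDH/TPI/NAD/arsenate coupling system with diaphorase/resazurin was added; resorufin fluorescence (525/598 nm) was read after 20 min.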
# FMDV inh = antivirals against foot and mouth disease virus | FMDV antiviral cell-based qHTS | Potency, µM (doses to about 57.9 µM), inactives show at the top dose activity change, negative = inhibition, hits mostly inhibitors | 410,000 compounds, 1.2% hits; calls by dose curve; tested in HEK293T cells; note: read-out not given here; potency is the fitted concentration of half-maximal effect; nearly all actives have a fitted effect of over 45% in size
# VACV Venus inh = vaccinia inhibition (Venus reporter). Potency, µM (series often up to 36.5 µM), for the others: at the top dose activity change, negative = inhibition, most hits filed as inhibitors. 330,000 compounds, 0.46% hits. Vaccinia virus Venus reporter expression, fluorescence; calls by dose curve; tested in A549 cells; note: potency is the fitted concentration of half-maximal effect; nearly all actives have a fitted effect of over 30% in size
# * marks the source's active call; other numbers are inactive results; i = inactive; u = inconclusive; x = no result shown; + = active, no number; ! = a repeat was not active; [ ] = another dose, or the depositor's remark. Hits are enriched below; roughly 7.5% of the tested compounds scored in any of these assays. Unless noted, calls come from the whole dose curve; as a rule, active = well fitted curve in the direction sought with a large enough effect; inconclusive = small, poorly fitted or top-dose-only effect, or another doubt; inactive = no such curve, though single readings can be large; an effect the other way counts as inactive or inconclusive. % is set by controls: 0 for no effect and ±100 for the full control effect.
SMILES,HCMV antiviral,VACV mCherry inh,HCV inh,FBPA Giardia inh,FMDV inh,VACV Venus inh
CCN(C(=O)COC(=O)Cc1c[nH]c2ccccc12)c1c(N)n(Cc2ccccc2)c(=O)[nH]c1=O,12,-6%,-1%,x,-12%,-1%
CCN(CC)S(=O)(=O)c1ccc(-c2nnc(SCC(=O)N3c4ccccc4CC3C)n2CC)cc1 (centres undefined),u,-19%,u,2%,20µM*,-11%
Clc1ccc(C(c2ccccc2)N2CCNCC2)cc1 (centres undefined),45,x,11µM*,-3%,-4%,x
COc1ccc(N(C)C(=O)Nc2ccc3nsnc3c2)cc1,-32,i,u,-25%,0%,-19%
COc1ccc(OCC(=O)N2CCN(c3nnc(-c4ccc(C)cc4)c4ccccc34)CC2)cc1,-29,u,8.9µM*,-1%,28µM*,u
COC(=O)c1cc(CNC(=O)c2ccccc2)cc(NC(=O)c2ccccc2OC)c1,x,-14%,x,x,6%,-4%
Cc1ccc(S(=O)(=O)n2ccc3c(OCCOCCNCc4ccc(F)cc4)cccc32)cc1,-101*,u,u,4%,u,u
Cc1ccc2c(Cl)c(C)c(N3CCOCC3)nc2n1,-11,i,0%,x,-10%,-15%
O=C(CCNS(=O)(=O)c1ccc(OC(F)(F)F)cc1)NCCc1c[nH]c2ccccc12,0,-7%,u,x,-7%,-15%
Cc1cc(NC(=O)Nc2ccc3c(ccn3C)c2)sn1,-5,-21%,0.56µM*,1%,45%,-22%
Cc1csc2nc(COC(=O)c3ccc(NC(=O)c4ccccc4Br)cc3)cc(=O)n12,-72*,-14%,x,x,-3%,-8%
Cc1nc(S(=O)(=O)N(C)c2ccccc2)c(C#N)c(C)c1Cl,-97*,-5%,-25%,4%,u,-7%
Cc1ccc(NC(=O)c2ccc(NCCc3ccccc3)c([N+](=O)[O-])c2)cc1F,18,-10%,u,-4%,-22%,-1%
COc1ccc(Cc2c(-c3cccc(Cl)c3)nc3ccc(Cl)cn23)c(C)c1,-23,i,x,x,19%,13%
O=C(N[C@H]1CC[C@@]23CCCN2C(=O)CCC[C@H]3[C@H]1Cc1ccccc1)C(c1ccccc1)c1ccccc1,-18,x,x,x,x,x
O=C(Nc1ccc(Br)cc1)C1OCCc2ccccc21 (centres undefined),-7,-5%,u,-9%,22%,0%
O=C(CNC(=O)c1ccc(F)cc1)N/N=C/c1cc(Br)ccc1OCc1ccccc1,10,x,u,-10%,-16%,x
CCOC(=O)C(C)Sc1nc(-c2cccs2)ccc1C#N (centres undefined),47,-14%,14µM*,-27%,-7%,-12%
O=C(NC1CCCc2ccccc21)c1c(F)cccc1Cl (centres undefined),-67*,0%,-5%,8%,1%,0%
[O-]/C(=C(\C(=S)Nc1ccc(SC(F)F)cc1)[n+]1ccccc1)c1cc(Cl)ccc1Cl,-61*,-4%,u,-14%,-10%,-30%
CC1=C(C(=O)OCc2ccc3c(c2)OCO3)C(c2ccc(O)c([N+](=O)[O-])c2)NC(=O)N1 (centres undefined),u,i,-14%,3%,-26%,-14%
Cc1cc(C)cc(NS(=O)(=O)c2cnc(Cl)c(Cl)c2)c1,-15,x,11µM*,-7%,14%,u
CC(C)Oc1ccc(Br)cc1C(=O)N/N=C/c1c[nH]c2ccccc12,-29,u,10µM*,0%,-9%,-29%
Cc1nc2cc([N+](=O)[O-])ccc2c(=O)n1-c1ccc(Br)cc1,-6,x,-8%,9%,13%,x
Cc1cccc(C)c1NC(=O)CN1CCN(CCCC(c2ccc(F)cc2)c2ccc(F)cc2)CC1,6,u,2µM*,1%[21.7 µM],0%,u
SMILES,HCMV antiviral,VACV mCherry inh,HCV inh,FBPA Giardia inh,FMDV inh,VACV Venus inh
CCCN1CCN(c2ncnc3sc(C(=O)Nc4c(C)cc(C)cc4C)c(C)c23)CC1,u,-13%,x,x,u,-23%
CCCN1C(C(=O)c2ccccc2)=C(OC(=O)c2ccc(F)cc2)c2ccccc2S1(=O)=O,-90*,u,x,x,-8%,-25%
CCOC(=O)c1cc(CC)sc1NC(=O)COC(=O)C1CCC1,-6,x,u,-3%,-1%,x
CCOc1ccc2nc(N3C(=O)CNC3=S)sc2c1,-106*,-13%,5%,-24%,-55%,11%
CCCc1nnc(NC(=O)c2nc(S(=O)(=O)Cc3ccc(C)cc3)ncc2Cl)s1,-107*!,-14%,u,x,35µM*,-10%
O=C1CN(C(=O)NCC(=O)N2CCCC2)c2ccccc2N1,-32,x,6%,x,15%,x
COc1ccc(S(=O)(=O)Nc2nc3c(s2)C(=O)CC(C)(C)C3)cc1,12,1%,17%,-18%,-5%,0%
Nc1nc(-c2ccc(Cl)cc2)cs1,52,x,x,x,x,x
COc1ccc(-c2nc3c(c(=O)[nH]c(=O)n3Cc3ccccc3)n2CCO)cc1,2,u,-10%,0%,-19%,-25%
COc1ccc(-c2noc(-c3ccccc3C(=O)Nc3cccnc3)n2)cc1OC,-5,-3%,8.9µM*,-15%,x,-8%
C=CCn1c(NCCc2ccccc2)nc2c1c(=O)n(C)c(=O)n2C,-82*,u,u,-15%,25µM*,u
CC(=O)Oc1ccc(-c2ccc(C(=O)OCC(=O)N(C)CC(=O)Nc3ccccc3Cl)cc2)cc1,x,u,u,x,3%,u
O=C(Cn1cnc2c(NCc3ccccc3)ncnc21)N1CCN(c2ccccn2)CC1,6,i,2%,x,-27%,-5%
COc1ccc(C(=O)/C(C#N)=N/Nc2ccc([N+](=O)[O-])cc2)cc1,-114*,u,1.6µM*,-1%,u,u
COc1cccc(N2CCN(C(=O)c3c4c(nc5ccccc35)C(=O)N(C3CCCCC3)C4)CC2)c1,11,-19%,x,x,-11%,-10%
CCn1cc([N+](=O)[O-])c(C(=O)N2N=C(c3cccc4ccccc34)CC2c2ccccc2O)n1 (centres undefined),33,u,11µM*,-2%,u,u
O=C(/C=C/c1ccccc1)Nc1cc(S(=O)(=O)N2CCOCC2)ccc1N1CCCC1,14,i,4%,-6%,-16%,-21%
COc1ccc(C(=O)N(Cc2ccco2)Cc2ccco2)cc1,-20,1%,x,x,-9%,3%
CCN1CCCC1CNC(=O)C1CCN(Cc2nc(-c3cccc(Br)c3)oc2C)CC1 (centres undefined),x,i,2.5µM*,-20%,-19%,-27%
Cc1cccc(N2CCN(C(=O)C3CCN(S(=O)(=O)c4cn(C)cn4)CC3)CC2)c1C,u,-21%,x,x,-18%,-16%
COc1ccc(Cn2c(C(=O)O)c(CNCCc3ccco3)c3ccc(OC)cc32)cc1,6,2%,x,x,11%,-3%
Cn1ncc([N+](=O)[O-])c1C(=O)Nc1ccn(Cc2ccccc2F)n1,-62*,-15%,x,-3%,-19%,0%
CC(NC(=O)c1cc(S(=O)(=O)N2CCOCC2)ccc1N1CCCC1)c1ccc(Cl)c(Cl)c1 (centres undefined),-24,-27%,-20%,x,-2%,u
C[C@H](NC(=O)c1ncn2c1c(=O)[nH]c1ccc(Br)cc12)c1ccccc1,u,u,x,x,u,13µM*
Cn1cc(C(=O)c2ccc(Cl)cc2Cl)cc1C(=O)N/N=C(\N)COc1ccc(Cl)cc1Cl,u,x,13µM*,12%,u,u

# Screens deposited in PubChem BioAssay by National Center for Advancing Translational Sciences (NCATS).
